From PubChem BioAssay (NCATS)
Several values for one entry are separate records, joined by “and”; a condition that tells them apart may be missing. Identical values can stand only once. Values without a mark were called inactive. Inconclusive results are not listed. Entries that show only a call come without a potency. Activity calls are given as the source filed them. Unless noted, calls come from the whole dose curve; as a rule, active = well fitted curve in the direction sought with a large enough effect; inconclusive = small, poorly fitted or top-dose-only effect, or another doubt; inactive = no such curve, though single readings can be large; an effect the other way counts as inactive or inconclusive.

Legend:
[1] = target: Tumor necrosis factor (Homo sapiens) (UniProt P01375); experiment: qHTS assay to identify small molecules that stimulate Tumor Necrosis Factor-alpha (TNF-alpha) secretion (AID 651757; active = well fitted curve in the direction sought with a large enough effect in the signal ratio; the % refers to the signal ratio; note: potency is the fitted concentration of half-maximal effect)
In short: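 Secreted TNF-alpha from compound-treated THP-1 cells (17 hrs, 37 C) was quantified with a homogeneous time-resolved fluorescence antibody assay.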

[2] = qHTS assay for environmental chemicals that activate the Aryl hydrocarbon Receptor (AhR) signaling pathway (AID 651777); settings: 1A2-DRE human hepatoma cells, luciferase, 24 h; activation: stronger effect = higher value; note: nearly all actives have a fitted effect of over 15% in size; note: potency is the fitted concentration of half-maximal effect
In short: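 Stable CYP1A2 promoter/DRE-luciferase human hepatoma line treated 24 hr; One-Glo luminescence, 30 min RT.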

[3] = target: Peroxisome proliferator-activated receptor alpha (Homo sapiens) (UniProt Q07869); experiment: qHTS assay for small molecule agonists of the peroxisome proliferator-activated receptor alpha (PPARalpha) signaling pathway (AID 651778); settings: PathHunter PPARalpha complementation, chemiluminescence, 6 h; stronger effect = higher value
In short: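 Enzyme-fragment complementation assay in which ligand-bound PPARalpha translocates and forms an active enzyme that generates chemiluminescence. Cells were plated overnight, exposed to compound for 6 hr at 37 C, and then given detection reagent for 60 min at room temperature.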

[4] = target: Nuclear receptor ROR-gamma (Homo sapiens) (UniProt P51449); experiment: qHTS assay for small molecule antagonists of the retinoid-related orphan receptor gamma (ROR-gamma) signaling pathway (AID 651802);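 note: CHO cells with doxycycline-induced ROR-gamma expression; series mostly up to about 92 µM; nearly all actives have a fitted effect of over 60% in size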
In short: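 Antagonism is scored as a fall in luminescence from a RORE-luciferase reporter in CHO cells expressing ROR under a TET-inducible promoter, measured 16hr after doxycycline induction in the presence of compound.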

[5] = qHTS assay for small molecule agonists of the antioxidant response element (ARE) signaling pathway measured by Nrf2-dependant transcriptional activity (AID 720636; active = well fitted curve in the direction sought with a large enough effect in the repeat runs; an effect the other way counts as inactive or inconclusive;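 note: HepG2 cells with an ARE-driven luciferase reporter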)
In short: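 Reporter gene assay, HepG2 ARE-luc: 16 hr compound, 37 C, 5% CO2; read-out luciferase luminescence.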

[6] = qHTS assay for small molecule agonists of the antioxidant response element (ARE) signaling pathway measured by Nrf2-dependant transcriptional activity - cell viability counter screen (AID 720653; active = well fitted curve in the direction sought with a large enough effect in the repeat runs; an effect the other way counts as inactive or inconclusive); settings: ARE-bla HepG2 viability, CellTiter-Glo ATP luminescence, 16 h; stronger effect = lower value
In short: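 ARE-bla HepG2 cells treated with compounds for 16 h at 37C; this counter screen measures viability as intracellular ATP by CellTiter-Glo luminescence after 30 min at room temperature.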

[7] = qHTS assay for cell viability of HEK293 cells (AID 743288); settings: ATP luminescence (CellTiter-Glo), 18 h, stronger effect = lower value; note: nearly all actives have a fitted effect of over 50% in size
In short: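 HEK293 parental, 2,000 cells/well; ≥5 h pre-incubation 37 C; pintool compound addition; 18 h, 37 C; CellTiter-Glo 30 min RT; luminescence read.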

[8] = qHTS assay to identify small molecules that stimulate interleukin-8 (IL-8) secretion (AID 651758; active = well fitted activation curve with a large enough effect in the signal ratio; the % refers to the signal ratio)
In short: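 THP-1 cells (2000/well) exposed to compound 16 h at 37 C; secreted IL-8 then detected by HTRF with cryptate- and XL665-labelled anti-IL-8 antibody pair after 1-3 h at room temperature.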

[9] = qHTS assay for small molecule antagonists of the retinoid-related orphan receptor gamma (ROR-gamma) signaling pathway - cell viability counter screen (AID 720652; active = well fitted curve in the direction sought with a large enough effect in the repeat runs; an effect the other way counts as inactive or inconclusive;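 note: CHO reporter cells with doxycycline-induced ROR-gamma expression; series mostly up to about 92 µM; compound exposure lasted 16 hr before ATP read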)
In short: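 Cytotoxicity is quantified via intracellular ATP (CellTiter-Glo luminescence) in doxycycline-induced CHO ROR response element-luciferase reporter cells treated with compound for 16 hr at 37 C, 5% CO2.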

[10] = qHTS assay for small molecule disruptors of the mitochondrial membrane potential - 5 hr assay (AID 651755; calls by dose curve; note: nearly all actives have a fitted effect of over 40% in size)
In short: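 HepG2 cells (2,000/well), attached overnight, exposed to compound 5 hr at 37C, then Mito-MPS dye 30 min. Fluorescence read for monomers (490/535 nm) and aggregates (540/590 nm).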

Sequence of Peroxisome proliferator-activated receptor alpha (Homo sapiens) (Q07869 whole entry, looked up, the tested form may be a part): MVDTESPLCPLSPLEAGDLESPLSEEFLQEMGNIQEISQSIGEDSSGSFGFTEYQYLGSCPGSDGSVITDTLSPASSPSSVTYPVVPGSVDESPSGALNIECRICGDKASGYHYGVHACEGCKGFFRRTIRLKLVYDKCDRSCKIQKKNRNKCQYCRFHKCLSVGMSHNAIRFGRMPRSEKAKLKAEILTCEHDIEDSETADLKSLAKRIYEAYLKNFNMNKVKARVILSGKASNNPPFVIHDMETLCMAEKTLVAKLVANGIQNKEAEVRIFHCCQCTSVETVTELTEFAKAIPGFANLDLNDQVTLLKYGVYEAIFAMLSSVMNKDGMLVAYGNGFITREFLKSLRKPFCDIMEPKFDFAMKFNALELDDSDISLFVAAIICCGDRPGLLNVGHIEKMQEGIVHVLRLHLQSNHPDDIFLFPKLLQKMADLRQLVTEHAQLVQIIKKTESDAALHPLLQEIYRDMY
Sequence of Tumor necrosis factor (Homo sapiens) (P01375 whole entry, looked up): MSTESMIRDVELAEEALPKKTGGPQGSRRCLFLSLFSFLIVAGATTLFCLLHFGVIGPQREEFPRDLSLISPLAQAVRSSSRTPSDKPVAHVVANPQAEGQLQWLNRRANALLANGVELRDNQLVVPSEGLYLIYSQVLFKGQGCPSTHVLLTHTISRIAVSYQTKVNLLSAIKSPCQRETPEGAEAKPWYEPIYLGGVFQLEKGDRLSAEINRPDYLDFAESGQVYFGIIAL
Sequence of Nuclear receptor ROR-gamma (Homo sapiens) (P51449 whole entry, looked up): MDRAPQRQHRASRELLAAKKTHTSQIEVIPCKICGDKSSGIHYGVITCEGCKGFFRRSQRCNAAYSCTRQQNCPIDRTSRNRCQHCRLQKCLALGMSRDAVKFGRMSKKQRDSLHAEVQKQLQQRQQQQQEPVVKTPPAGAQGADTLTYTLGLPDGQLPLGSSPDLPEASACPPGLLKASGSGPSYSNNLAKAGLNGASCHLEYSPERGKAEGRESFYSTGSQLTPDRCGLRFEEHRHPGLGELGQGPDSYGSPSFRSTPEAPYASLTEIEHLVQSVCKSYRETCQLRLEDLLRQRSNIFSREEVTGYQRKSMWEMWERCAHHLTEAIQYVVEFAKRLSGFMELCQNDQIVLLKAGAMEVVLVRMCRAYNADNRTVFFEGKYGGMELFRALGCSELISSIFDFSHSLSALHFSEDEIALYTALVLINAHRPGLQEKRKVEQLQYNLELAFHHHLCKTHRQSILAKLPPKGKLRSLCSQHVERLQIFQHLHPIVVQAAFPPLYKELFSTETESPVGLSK

Clc1ccc(Cl)c(Cl)c1Cl
Potency [1]: inactive
activation [2]: 0.208% and -1.37%
max response [3]: -7.17% and 0.0854%
Potency [4]: inactive
outcome [5]: inactive
max response [6]: 13.5% and -3.85%
max response [7]: 5.4% and -1.16%

Nc1ccc([N+](=O)[O-])c(N)c1
Potency [1]: inactive
Potency [8]: inactive
activation [2]: 1.41%
max response [3]: -0.849%
Potency [4]: inactive
outcome [5]: inactive
Potency [9]: inactive
max response [6]: -4.59%
max response [7]: 8.4%

O=[N+]([O-])c1ccc2nc[nH]c2c1
Potency [8]: inactive
Potency [4]: inactive
outcome [5]: inactive
Potency [9]: inactive
max response [6]: -5.47%
max response [7]: 3.84%

CSc1ccc(C=O)cc1
Potency [10]: inactive
max response [3]: -3.7%
Potency [4]: inactive
outcome [5]: inactive
Potency [9]: inactive
max response [6]: -8.76%
max response [7]: 8.71%

Nc1ccccc1S(=O)(=O)O
Potency [10]: inactive
activation [2]: -0.162%
Potency [4]: inactive
outcome [5]: inactive
Potency [9]: inactive
max response [7]: -1.86%

CCCC=O
Potency [10]: inactive
max response [3]: 2.48%
Potency [4]: inactive
outcome [5]: inactive
Potency [9]: inactive
max response [6]: -6.36%
max response [7]: -2.32%

CCCCC(CC)C(=O)O (stereo unspecified)
Potency [10]: inactive
max response [3]: -2.43%
Potency [4]: inactive
outcome [5]: inactive
Potency [9]: inactive
max response [6]: -5.11%
max response [7]: -7.06%

Cc1c(N)cccc1N
activation [2]: 6.39%
max response [3]: 0.845%
outcome [5]: inactive
Potency [9]: inactive
max response [6]: 1.04%
max response [7]: 6.3%

CC(=O)C1(C)CC2=C(CCCC2(C)C)CC1C (stereo unspecified)
Potency [1]: inactive
activation [2]: -1.01%
Potency [4]: inactive
outcome [5]: inactive
Potency [9]: inactive
max response [6]: 5.61%
max response [7]: -9.23%

O=Cc1ccc(C(=O)O)cc1
Potency [1]: inactive
activation [2]: -0.237%
max response [3]: -5.11%
Potency [4]: inactive
outcome [5]: inactive
Potency [9]: inactive
max response [6]: -13.7%
max response [7]: -0.895%

CC=O
Potency [8]: inactive
max response [3]: -2.4%
Potency [4]: inactive
outcome [5]: inactive
Potency [9]: inactive
max response [7]: -3.08%

Cc1cc(C2(c3cc(C)c(O)cc3C)OS(=O)(=O)c3ccccc32)c(C)cc1O
Potency [10]: inactive
max response [3]: -10.4%
Potency [4]: inactive
outcome [5]: inactive
Potency [9]: inactive
max response [6]: -15.6%
max response [7]: -2.41%

C/C(C=O)=C/c1ccccc1
Potency [1]: inactive
activation [2]: -1.35%
Potency [4]: inactive
outcome [5]: inactive
Potency [9]: inactive
max response [6]: -7.12%
max response [7]: 5.25%

Nc1cccc(O)c1
Potency [1]: inactive
activation [2]: 2.45%
max response [3]: 0.244%
Potency [4]: inactive
outcome [5]: inactive
Potency [9]: inactive
max response [6]: -0.321%
max response [7]: 2.15%

C=CCCCC
Potency [1]: inactive
activation [2]: 0.475%
max response [3]: -2.42%
Potency [4]: inactive
outcome [5]: inactive
Potency [9]: inactive
max response [7]: 3.02%

CC(C)(c1cc(Br)c(OCC(Br)CBr)c(Br)c1)c1cc(Br)c(OCC(Br)CBr)c(Br)c1 (stereo unspecified)
Potency [1]: inactive
Potency [8]: inactive
activation [2]: -1.38%
max response [3]: -5.28%
Potency [4]: inactive
outcome [5]: inactive
Potency [9]: inactive
max response [6]: -4.49%
max response [7]: -17.5%

Cc1ccc2nc(-c3ccc(N)cc3)sc2c1S(=O)(=O)O
Potency [1]: 8.41 µM (active)
Potency [2]: 39.8 µM (active)
max response [3]: 2.42%
Potency [9]: inactive
max response [7]: -7.88%

O=Nc1ccc(NO)cc1
activation [2]: 6.63%
max response [3]: -1.48%
outcome [5]: inactive
max response [6]: 2.71%
max response [7]: -9.92%

O=C(O)CN(CC(=O)O)CC(=O)O
Potency [1]: inactive
max response [3]: 0.802% and -1.95% and -0.798%
Potency [4]: inactive
outcome [5]: inactive
Potency [9]: inactive
max response [6]: -26.1% and -5.78% and 9.03%
max response [7]: 8.87% and -10.3% and 10.6%
